According to PubChem BioAssay (EPA / NIEHS):
Results filed as inconclusive are left out. Active and inactive are the calls of the source. The calls were made as follows: active = hit-call score of the fitted dose curve at least 0.9, where 1 is the maximum; inconclusive = response in the unintended direction; inactive = score below 0.9.

assay: ATG_XTT_Cytotoxicity: Cytotoxicity Assessment in the Attagene TRANS-FACTORIAL HepG2 Assay (AID 2283584)
Method in brief: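 HepG2 human liver cells, transiently transfected with multiple GAL4-UAS reporter units, were dosed and read at 24 h by XTT as cell number. Loss of signal was fitted relative to DMSO negative control baseline.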

Compound | outcome
NC(=S)Nc1ccccc1 | inactive
O=C(NCO)NCO | inactive
C=CCc1ccc(OC)cc1 | inactive
CC(=[OH+])/C=C(/C)[O-].CC(=[OH+])/C=C(/C)[O-].CC(=[OH+])/C=C(/C)[O-].[Al] | inactive
C=C(C)C#N | inactive
CCc1ccccc1N | inactive
COP(=O)(OC)O/C(=C\Cl)c1cc(Cl)c(Cl)cc1Cl | inactive
CCOP(=S)(OCC)SCCS(=O)(=O)CC | inactive
C[C@@H](Oc1ccc(Cl)cc1Cl)C(=O)O | inactive
Oc1c(I)cc(I)cc1I | inactive
O=Cc1cccc(Oc2ccccc2)c1 | inactive
OCc1ccco1 | inactive
O=[N+]([O-])c1ccc2c3c(cccc13)CC2 | inactive
CCOP(=S)(OCC)Oc1ccc(S(C)=O)cc1 (configuration not stated) | inactive
C=CC(=O)N(C)C | inactive
Cl/C=C/Cl | inactive
CCCCCCCCC(=O)NCc1ccc(O)c(OC)c1 | inactive
COc1ccccc1OC | inactive
O=C(c1ccccc1)C(Cl)Cl | inactive

Compound | outcome
CC1(C)CCC(Cc2ccc(Cl)cc2)C1(O)Cn1cncn1 (configuration not stated) | inactive
O=C1CCCN1 | inactive
O=CC=O | inactive
Fc1ccc(C2(Cn3cncn3)OC2c2ccccc2Cl)cc1 (configuration not stated) | inactive
COS(=O)(=O)c1ccc(C)cc1 | inactive
COC(=O)Cc1ccccc1 | inactive
CC(=O)C=C(C)C | inactive
CC1(C)Cc2cccc(O)c2O1 | inactive
O=C(O)Cc1ccccc1 | inactive
CCOC(=O)CP(=O)(OCC)OCC | inactive
COc1ccc(OC)c(C=O)c1 | inactive
N#CCCO | inactive
C[C@]12CC[C@H](O)CC1=CC[C@@H]1[C@@H]2CC[C@]2(C)C(=O)CC[C@@H]12 | inactive
CC1CN1P(=O)(N1CC1C)N1CC1C (configuration not stated) | inactive
Nc1ccc(Cl)cc1C(=O)c1ccccc1 | inactive
CC(=[OH+])/C=C(/C)[O-].CC(=[OH+])/C=C(/C)[O-].CC(=[OH+])/C=C(/C)[O-].[Fe] | inactive
CN(CCCC(=O)c1cccnc1)N=O | inactive
CCc1ccccc1C | inactive
